Nrf2 activator: qHTS of Nrf2 Activators; AREc32 ARE-luciferase reporter (MCF7-derived line), luminescence, 24 h; Potency, µM (series often up to 46.1 µM), hits mostly activators; 0.31% of 410,000 active; also: nearly all actives have a fitted effect of over 65% in size
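ARE-driven firefly luciferase activity in AREc32 cells measured after a 24 hr compound exposure at 37 deg C, using Steady-Glo reagent and a 30 min room-temperature hold.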
A549 viability: Nrf2 qHTS screen for inhibitors: counterscreen for cytotoxicity; AID 504648, 2011; 0.16% of 390,000 active; A549 ARE-Fluc cells, CellTiter-Fluor viability, 18-24 h; Potency, µM (series often up to 46 µM), hits mostly inhibitors
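A549 ARE_Fluc cells in 5% FBS OPTI-MEM were exposed to compounds in concentration-response for 18-24 h at 37 deg C. Viability was read by CellTiter-Fluor fluorescence (Ex 405/Em 525) after 30 min, before the luciferase read.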
miR-21 act: qHTS Assay for Modulators of miRNAs and/orActivators of miR-21 | HeLa miR-21 FLuc reporter, luciferase, 48 h | Potency, µM (series often up to 38.3 µM), hits mostly activators | 340,000 tested, under 10 active | AID 2288, 2010;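 also: miR-21 action dims this reporter so a rising signal means less miR-21 action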
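HeLa miR-21-FLuc reporter line, endogenous miR-21; 2000 cells/well in DMEM/10% FBS; compound titration up to ~40uM final, 48 h, 37 degree Celsius; luciferase detection reagent, 15 min lysis, CCD luminescence.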
p53 reactivation: qHTS assay for re-activators of p53 using a Luc reporter | H1299 p53-A138V BP100-luciferase reporter, luminescence, 24 h | Potency, µM (series often up to 92.2 µM), actives largely listed as activators | 0.063% of 320,000 active; also: nearly all actives have a fitted effect of over 45% in size
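p53-null H1299 cells stably carrying temperature-sensitive p53-A138V and a BP100-luciferase reporter were pinned with compounds (4-point, 1:5 series) and held 24 hrs at 37 deg C. Luminescence was read 10 min after detection reagent.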
Nrf2 block: Nrf2 qHTS screen for inhibitors; Potency, µM (series often up to 46 µM), usual class: inhibitors; 2.1% of 360,000 active; A549 ARE-Fluc reporter, luciferase luminescence, 18-24 h; AID 504444, 2011; also: nearly all actives have a fitted effect of over 60% in size
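Cells were seeded and rested 2 h, then exposed to compounds for 18-24 h. CellTiter-Fluor was read first as a viability measure. BugLite was added 15 min before the final luminescent read of ARE-luciferase activity in A549 cells.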
ClpP mod: qHTS Assay for Activators of ClpP; Potency, µM (highest dose often 57.5 µM); purified B. subtilis ClpP, FRET peptide cleavage, 20 min; 1.9% of 340,000 active; ATP-dependent Clp protease proteolytic subunit (Bacillus subtilis (strain 168)), P80244; AID 651965, 2013; active = well fitted falling curve with a large enough effect; inconclusive = small, poorly fitted or top-dose-only effect; inactive = no such curve, though single readings can be large or run the other way; also: the source files actives as falling curves though it sought activators and does not explain the sign; nearly all actives have a fitted effect of over 65% in size
Target sequence (P80244 whole entry, looked up): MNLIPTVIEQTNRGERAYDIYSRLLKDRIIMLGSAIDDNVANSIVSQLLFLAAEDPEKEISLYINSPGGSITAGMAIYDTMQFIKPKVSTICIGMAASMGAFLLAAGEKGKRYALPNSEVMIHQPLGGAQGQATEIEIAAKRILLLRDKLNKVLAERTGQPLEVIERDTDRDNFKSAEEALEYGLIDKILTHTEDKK
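Purified B. subtilis ClpP, 10 microg/mL final in Tris/HCl pH8 with KCl, BSA, glycerol and Tween-20, cleaved an Abz/nitrotyrosine-quenched decapeptide. Fluorescence (ex 320, em 430) was read at 0 and 20 min at room temperature. Delta was normalized to 5.8 microM ADEP and DMSO/no-enzyme controls.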
Hits are given with their value; - = inactive; ? = inconclusive; . = no result shown; [ ] = remark or other dose. Most compounds without a hit are left out; they make up all but 3.7% or so of the library. Unless noted, calls follow the shape of the dose curve; as a rule, active = well fitted curve in the direction sought with a large enough effect; inconclusive = small, poorly fitted or top-dose-only effect, or another doubt; inactive = no such curve, though single readings can be large; an effect the other way counts as inactive or inconclusive.

SMILES	Nrf2 activator	A549 viability	miR-21 act	p53 reactivation	Nrf2 block	ClpP mod
O=C(C[n+]1cc(-c2ccc(Cl)cc2)n2c1CCCCC2)c1ccccc1	-	-	-	-	-	-
CC(C)CNC(=O)[C@H]1N2C(=O)c3ccccc3C2SC1(C)C (stereo not given in full)	-	-	-	-	-	28µM
CCOc1cc(-c2nnc(SCC(=O)NCc3ccccc3)nc2-c2ccc(OC)c(OCC)c2)ccc1OC	-	?	?	.	.	-
Cc1ccc(-c2csc(NC(=O)c3ccc(Br)cc3)c2C(=O)O)cc1	-	-	-	?	?	.
Clc1ccc(C2=C3CCCCn4c(-c5ccccc5)c[n+](c43)C2)cc1	-	-	-	-	-	10µM
Cc1cc(C)n(-c2nc(NCC(C)O)c3c4c(sc3n2)COC(C)(C)C4)n1 (stereo not given)	-	-	-	-	-	28µM
Oc1ccc(Cl)cc1C1=NNC(c2ccc(Cl)cc2)C1 (stereo not given)	-	-	-	28µM	-	-
N#Cc1nc(-c2cccs2)oc1N1CCOCC1	-	-[1.84 µM]	-	-	-	-
c1coc(Cn2c(-c3ccco3)nc3ccccc32)c1	-	-	-	?	-	28µM
COC(=O)c1ccc(Nc2ncnc3c2nc2n3CCCC2)cc1	-	-	-	.	-	?
O=C(Cc1ccc(-n2c(=O)[nH]c3ccsc3c2=O)cc1)N1CCN(c2ccc(Cl)cc2)CC1	-	-	-	-	23µM	-
CCCCC(=O)NC(c1ccc([N+](=O)[O-])cc1)c1c(O)ccc2ccccc12 (stereo not given)	-	?	-	-	?	-
COC(=O)[C@@]12C[C@@H](CC(=O)NCC34CC5CC(CC(C5)C3)C4)C(=O)N(Cc3ccccc3)C1=CCC(C)(C)C2	.	.	.	.	.	-
Cc1ccc(C)c(N2CCN(C(=O)c3cc4c(=O)n(Cc5ccco5)ccc4nc3C)CC2)c1	-	-	-	.	?	-
CCN1CCN(c2oc(-c3ccc(OC)cc3)nc2C#N)CC1	-	-	.	.	.	3.2µM
COCCN1CC(O)=C(c2nc3ccccc3c(=O)[nH]2)C1=N	-	-	-	-	.	?
O=C(c1cccc(F)c1)N1CCN(c2cccc(Cl)c2)CC1	-	-	-	-	-	28µM
COc1ccc(Cc2nn3c(-c4ccccc4Br)nnc3s2)cc1	-	-	-	-	16µM	-
CCCCCCN1C=C/C(=C\C=C(C#N)C#N)c2ccccc21	-	6.5µM	-	-	18µM	-
O=C(COc1ccc([N+](=O)[O-])cc1)N(Cc1ccccc1)Cc1ccccc1	-	-	-	-	-	32µM
CCOC(=O)c1sc2nc(C)nc(NCCc3ccccn3)c2c1C	-	-	-	-	?	-
OCC1OC(n2cnc3c(SCc4ccccc4)ncnc32)C(O)C1O (stereo not given)	-	-	.	.	-	-
O=C(NNc1ccccc1Br)C(O)(c1cccc(C(F)(F)F)c1)c1cccc(C(F)(F)F)c1	-	?	?	-	?	-
O=C(O)c1ccccc1-c1c2cc(I)c(=O)c(I)c-2oc2c(I)c(O)c(I)cc12	-	9.2µM	.	.	-	-
O=C(c1ccccc1)c1ccc2nc(Nc3ccccc3Cl)c3nncn3c2c1	-	-	-	.	.	-
CCn1c(=O)n(CC)c2cc(N3CCCCC3)c(NC(=O)Nc3cc(Cl)ccc3OC)cc21	-	-	-	.	?	28.2µM
CN1CCc2c(sc3nc(SCC(N)=O)n(-c4ccc(Cl)cc4)c(=O)c23)C1	-	-	-	-	-	-
O=C(c1cc2ccccc2o1)c1cccs1	22µM	-	-	?	?	-
CCOC(=O)c1ccc(-c2ccc3ncnc(NCc4cccs4)c3c2)o1	.	?	.	.	-	.
CC(C)C(=O)NC(c1ccccc1Cl)c1c(O)ccc2ccccc12 (stereo not given)	-	-	-	-	-	25µM

High-throughput results (PubChem)
